The values that follow come from PubChem BioAssay (EPA / NIEHS).

“And” between values parts separate entries of the source, which are not always exact repeats. Identical values can stand only once. Inconclusive results are not listed. A structure can be active in one record and inactive in another. The source made the active and inactive calls. The calls were made as follows: active = hit-call score of the fitted dose curve at least 0.9, where 1 is the maximum; inconclusive = response in the unintended direction; inactive = score below 0.9.

Chain of Cellular tumor antigen p53 (Homo sapiens) (P04637 whole entry, looked up, the tested form may be a part): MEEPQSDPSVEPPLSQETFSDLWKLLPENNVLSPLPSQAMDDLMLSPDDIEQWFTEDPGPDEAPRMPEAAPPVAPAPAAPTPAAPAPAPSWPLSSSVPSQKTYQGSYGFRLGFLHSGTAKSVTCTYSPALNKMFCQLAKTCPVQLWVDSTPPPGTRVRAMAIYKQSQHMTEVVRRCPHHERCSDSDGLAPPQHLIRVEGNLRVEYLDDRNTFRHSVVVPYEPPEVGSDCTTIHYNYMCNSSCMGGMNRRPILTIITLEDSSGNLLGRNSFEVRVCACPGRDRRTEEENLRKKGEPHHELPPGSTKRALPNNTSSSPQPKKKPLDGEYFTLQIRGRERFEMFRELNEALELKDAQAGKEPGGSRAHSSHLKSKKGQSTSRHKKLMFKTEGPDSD

This assay has as its target Cellular tumor antigen p53 (Homo sapiens) (UniProt P04637). Put plainly: TOX21_p53_BLA_p2_ratio: Tox21 HCT-116 p53 Agonism Beta-lactamase Assay, Ratio, Phase 2 (AID 2283592). An excerpt: TOX21_p53_BLA_p2 is a cell-based, single-readout assay that uses HCT116, a human intestinal cell line, […] in a 1536-well plate.TOX21_p53_BLA_p2_ratio is an assay readout measuring reporter gene via receptor activity and designed using inducible reporter (beta lactamase induction) detected with GAL4 b-lactamase reporter gene. The signal is derived from the ratio of cleaved (ch2) to uncleaved (ch1) reporter gene substrate used as the measure of target activity.Data from the assay component TOX21_p53_BLA_p2_ratio was analyzed into 1 assay endpoint. This assay endpoint, TOX21_p53_BLA_p2_ratio, was analyzed in the positive analysis fitting direction relative to DMSO as the negative control and baseline of activity. Using a type of inducible reporter, gain-of-signal activity can be used to understand changes in the reporter gene as they relate to the gene TP53. Furthermore, this assay endpoint can be referred to as a primary readout, because this assay has produced multiple assay endpoints and this ratio serves a reporter gene function to understand target activity. To generalize the intended target to other relatable targets, this assay endpoint is annotated to the DNA binding intended target family, where the subfamily is tumor suppressor.
Thawing Method: Place 14 mL of pre-warmed thaw medium into a 15 mL of conical tub. Remove the vial of cells to be thawed from liquid nitrogen and thaw rapidly by placing at 37C in a water bath with gentle agitation for 1-2 minutes. Decontaminate the vial by wiping with 70% ethanol before opening in a biological safety cabinet. Transfer the vial contents drop-wise into 14 mL of thaw medium in a sterile 15-mL conical tub. Centrifuge cells at 900 rpm for 4 minutes and resuspend in thaw medium. Transfer contents to the T75 tissue culture flask containing Thaw Medium and place flask in a humidified 37C/5% CO2 incubator. Switch to growth medium at first passage.Propagation Method: Aspirate medium, rinse once in DPBS, add 0.25% Trypsin/EDTA and swirl to coat the cell evenly. Add an equal volume of Growth Medium to inactivate Trypsin after 2-3 minutes incubation at 37C. Centrifuge cells at 900 rpm for 4 minutes and resuspend in growth medium. Cell should be passage or fed at least twice a week.Assay Protocol: Harvest cells from culture in growth medium and resuspend in assay medium. 2.2 Dispense 4000 cells/5 uL/well into 1536-well black/clear bottom plates using a Multidrop dispenser. After the cells were incubated at 37C for 5 hours, 23 nL of compounds dissolved in DMSO were transferred to the assay plate by a PinTool resulting in a 217-fold dilution. Incubate the plates for 16 hours at 37C, 5% CO2. Add 1 uL of 6X LiveBLAzer FRET B/G (CCF4-AM) Substrate Mixture to each well using a BioRAPTR dispenser and incubate the plates at room temperature for 2 hours. Measure fluorescence intensity at 460 and 530 nm emission and 405 nm excitation by an Envision detector. Data is expressed as the ratio of 460nm/530nm emissions. Add 4 uL of Cell-titer Glo to each well using BioRAPTR and incubate the plates at room temperature for 2 hours. Measure fluorescence intensity by a VewLux plate reader.
The AC50 is the midpoint of the concentration-response curve, whichever way the signal moves. On to `O=c1c(-c2ccc(O)cc2)coc2cc(O)cc(O)c12`, for which the AC50 was 18 µM (active) and the result was inactive.

Take `CCN(Cc1cccc(S(=O)(=O)O)c1)c1ccc(C(=C2C=CC(=[N+](CC)Cc3cccc(S(=O)(=O)O)c3)C=C2)c2ccccc2S(=O)(=O)[O-])cc1`: the result was inactive.

In the case of `CCCCCc1ccc(N)cc1`, the outcome was inactive. As for `CCN(Cc1cccnc1)C(=O)c1cccc(Cl)c1[C@]1(C)C(=O)N(Cc2ccc(OC)cc2OC)c2ccc(Cl)cc21`, the AC50 was 43.2 µM (active). The same measure, in the same setting: for `CN(C)c1ccc(C(=C2C=CC(=[N+](C)C)C=C2)c2ccc(N(C)C)cc2)cc1` the value was 33.6 µM (active) and 32.8 µM (active) and 7.06 µM (active). `Cc1cn([C@H]2C[C@H](N=[N+]=[N-])[C@@H](CO)O2)c(=O)[nH]c1=O`: the result was inactive.

With `C[C@]12CC[C@@H]3c4ccc(O)cc4CC[C@H]3[C@@H]1CC[C@H]2O`, the AC50 was 15.9 µM (active). As for `c1ccc2n[nH]nc2c1`, the outcome was inactive. The same measure, in the same setting: as for `O=C1CCC(C2CCCCC2)CC1`, the entry is “inactive”. With `CC(C)(c1cc(Br)c(O)c(Br)c1)c1cc(Br)c(O)c(Br)c1`, the AC50 was 54.6 µM (active) and 64.2 µM (active) and 60.5 µM (active). Regarding `Cc1c2ccccc2c(C)c2c1ccc1ccccc12`, the half-maximal activity concentration (AC50) is 14.6 µM (active) and 37.7 µM (active).

Turning to `CN1C(=O)CC[C@H]1c1cccnc1`, the result was inactive. `CCCCCCCCCCCC[N+](C)(C)C`: the AC50 is 14.7 µM (active) and 14.2 µM (active) and 14.1 µM (active). On the same count and under the same terms, for `COc1ccc2cc(S(=O)(=O)N[C@H](CC(=O)N[C@H](Cc3ccc(CN4[C@H](C)CCC[C@@H]4C)cc3)C(=O)N(C)C(C)C)c3ccc4c(c3)OCO4)ccc2c1` the value was 70.3 µM (active). `CC1(C)NC(=O)N(c2ccc([N+](=O)[O-])c(C(F)(F)F)c2)C1=O`: the result was inactive. The same measure, in the same setting: for `Oc1ccc2ccccc2c1` the value was “inactive”; for `O=c1[nH]sc2ccccc12`, “inactive”. In the case of `CCCCCCCCCCCO`, the result was inactive. As to `COc1cc(C(=O)NC2CCN(C)CC2)ccc1Nc1ncc2c(n1)N(C1CCCC1)CC(F)(F)C(=O)N2C`, the AC50 is 0.00393 µM (active). As to `O=C=NCCCCCCN=C=O`, the outcome was inactive. On the same count and under the same terms, for `CC[C@@H]1C[C@H](N(Cc2cc(C(F)(F)F)cc(C(F)(F)F)c2)C(C)=O)c2cc(C(F)(F)F)ccc2N1C(=O)OC(C)C` the value was “inactive”.

For `Cc1ccc2oc(CN(Cc3ccccc3)C(=O)Nc3c(F)cc(F)cc3F)c(-c3ccc(Cl)cc3)c2c1`, the outcome was inactive. As to `Clc1ccccc1C(c1ccccc1)(c1ccccc1)n1ccnc1`, the AC50 was 64.8 µM (active) and 19 µM (active). Consider `O=C(O)c1ccccc1C(=O)OCc1ccccc1`, for which the result was inactive.

As for `CCO[Si](CCCNC(N)=O)(OCC)OCC`, the result was inactive. `CCCCCCCC[Si](OCC)(OCC)OCC`: the result was inactive. For the molecule `O=C1c2ccccc2C(=O)N1CCc1noc(-c2ccc(CN3CCCCCC3)s2)n1`, the outcome was inactive.

Take `O=C(O)Cc1cc(I)c(Oc2ccc(O)c(I)c2)c(I)c1`: the AC50 was 899 nM (active) and 4.4 µM (active).

Turning to `CC[C@H](NC(=O)c1cc(F)ccc1NS(=O)(=O)c1cccc2cccnc12)c1ccccc1`, the outcome was inactive. Still for that read-out and setting: as for `CC(=O)N1CCN(c2ccc(OC[C@H]3CO[C@](Cn4ccnc4)(c4ccc(Cl)cc4Cl)O3)cc2)CC1`, the entry is “inactive”. Consider `CN(C[C@@H](CC[N+]12CCC(C3CCCCC3)(CC1)CC2)c1ccc(Cl)c(Cl)c1)C(=O)c1cc(C(F)(F)F)cc(C(F)(F)F)c1`, for which the AC50 is 64.8 µM (active). In the case of `CC(C)(C)c1csc(-c2cc3cc(OCc4ccccc4CC(=O)O)ccc3o2)n1`, the concentration at half-maximal activity (AC50) is 36.2 µM (active). For `OCCO`, the outcome was inactive. Take `NC(=O)c1nc(-c2cccc(-c3cc(F)ccc3OCC(F)(F)C(F)(F)F)c2)n[nH]1`: the AC50 was 79.6 µM (active). Same read-out and setting: for `CN1C(=O)N(c2ccccc2Br)Cc2cnc(Nc3ccc4c(c3)OCC(CO)O4)nc21` (stereo not given) the value was 4.26 µM (active); for `OC12N=C(c3ccccc3)SC1Cc1cc(Cl)ccc12` (stereo not given), 71.5 µM (active). Turning to `Clc1cc(Cl)c2c(c1)N=C1CCCCCN1C2`, the result was inactive. With `Cc1oc2c(NC(=O)c3c(Cl)cccc3Cl)cccc2c1C(C)(C)O`, the outcome was inactive. Same read-out and setting: for `CCCCCCCCN(C)CCCCCCCC` the value was “inactive”.
